Rows were chosen to be rich in hits. Some 18% of all compounds tested hit in one or more screens of this group.
PLK1 PBD block – PLK1 (human) polo-box domain binding inhibition; Plk1 PBD binding of FITC phosphopeptide, fluorescence polarization; Potency, µM, inactives show max response, negative = inhibition, actives largely listed as inhibitors; 2.8% of 360,000 active; AID 720504; further: series mostly up to about 57 µM; nearly all actives have a fitted effect of over 65% in size
DT40 TDP1 no CPT – qHTS for Inhibitors of human tyrosyl-DNA phosphodiesterase 1 (TDP1): qHTS in cells in absence of CPT | DT40 Tdp1-/- hTDP1 cells, no CPT, ATP luminescence, 48 h | Potency, µM (top dose mostly 46.2 µM), inactives show top-dose activity change, negative = growth inhibition, hits mostly inhibitors | 15% of 420,000 active | AID 686978, 2013; further: nearly all actives have a fitted effect of over 55% in size
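Cells were dispensed at 400 per well, compounds added by pin tool, plates incubated ≥48 hr at 37 °C, then CellTiter-Glo added for 30 min at room temperature before luminescence reading. Line: DT40 Tdp1-/- complemented with hTDP1; camptothecin omitted.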
GCN5L2 inh – GCN5L2 (KAT2A) acetyltransferase inhibition; Q92830; GCN5L2 HAT assay, ThioGlo1 CoA-SH fluorescence; AID 504327; 0.21% of 390,000 active; Potency, µM (series often up to 58.9 µM), for inactives: top-dose activity change, negative = inhibition, usual class: inhibitors
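GCN5L2 (20nM final) in 50mM HEPES, 0.1mM EDTA pH 7.5, 0.01% Tween-20 was preincubated 15 min at room temperature with compound, then given ThioGlo1 (50uM), H3(1-25) peptide (75uM) and acetyl-CoA (70uM); CoA-thiol fluorescence (Ex340/Em540) was read at 0 and 20 min.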
TDP1 cell CPT – DT40-hTDP1 cell growth loss with CPT. chicken DT40 Tdp1-/-;hTDP1 cells + 20 nM CPT, ATP luminescence, 48 h. Potency, µM (series often up to 46.2 µM), inactives show at the highest dose activity change, negative = growth inhibition, most hits filed as inhibitors. 12% of 420,000 active. AID 686979; further: nearly all actives have a fitted effect of over 55% in size
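Cell growth measured by CellTiter-Glo luminescence after a minimum 48 h, 37 C compound exposure with 20 nM CPT in Tdp1-knockout DT40 cells stably expressing hTDP1, seeded 400/well; qHTS titration format.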
TDP1 inh – inhibitors of human tyrosyl-DNA phosphodiesterase TDP1; Potency, µM (highest dose often 130 µM), for inactives: at the highest dose activity change, negative = inhibition, hits mostly inhibitors; AID 485290; 0.28% of 350,000 active; recombinant TDP1, AlphaScreen DNA substrate cleavage; further: nearly all actives have a fitted effect of over 40% in size
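E. coli-derived human Tdp1, 1 nM final. Cpd preinc 15 min RT; substrate 15 nM final, 5 min RT; AS bead mix 10 ug/ml final, 10 min RT. Signal loss = tyrosine-FITC cleavage. No-enzyme wells = max signal.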
VDR inh – inhibitors of human vitamin D receptor; P11473; VDR-SRC2-3 peptide fluorescence polarization, 2 h; Potency, µM, for inactives: max response, negative = inhibition, most hits filed as inhibitors; 0.93% of 400,000 active
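Reagent solutions, kept cold and dark, are dispensed first; compounds are then pinned in at 23 nl, plates briefly spun, and incubated 2 h at ambient temperature. Inhibition of VDR–SRC2-3 peptide binding is read by fluorescence polarization.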
* hit, by the source's call; ? = inconclusive; . = no result given; [ ] = another dose, or the depositor's remark. The call rests on the fitted dose curve; in most records, active means well fitted curve in the direction sought with a large enough effect; inconclusive means small, poorly fitted or top-dose-only effect, or another doubt; inactive means no such curve, though single readings can be large; an effect the other way counts as inactive or inconclusive. On the % scale 0 is the no-effect control and ±100 the full control effect; potency means the concentration at half of the fitted maximal effect.

SMILES	PLK1 PBD block	DT40 TDP1 no CPT	GCN5L2 inh	TDP1 cell CPT	TDP1 inh	VDR inh
O=c1c(-c2ccc(Cl)cc2)nc2cnc(N3CCNCC3)nc2n1-c1ccccc1	.	4.61µM*	?	4.11µM*	.	-19.0%
Cc1ccc(Cl)cc1NC(=O)NCc1cccnc1	-4.7%	12.4%	-1.8%	-11.5%	0.5%[56.1 µM]	4.0%
O=C(Nc1ccncc1)Nc1cccc(C(F)(F)F)c1	-8.2%	14.6µM*	-7.0%	?	1.7%[56.1 µM]	-3.5%
COc1ccc([C@H]2CC(=O)C=C(c3ccc4ccccc4c3)C2)cc1OC	-9.0%	16.4µM*	-10.9%	?	4.2%	-7.4%
CCOC(=O)c1cnc(-n2cc(C)cn2)nc1Nc1ccccc1OCC	2.5%	6.51µM*	-5.6%	10.3µM*	3.8%	-0.3%
CCCN1C(C(=O)c2ccccc2)=C(OC(=O)C(C)(C)C)c2ccccc2S1(=O)=O	.	5.17µM*	-0.4%	4.11µM*	6.1%	9.9%
N#Cc1nc(NCCO)nc(Nc2ccccc2)n1	.	.	.	.	20.3%	.
CC(C)CO/N=C1/[C@H]2O[C@@H]2[C@@H](O)[C@H]2[C@H]1CCn1c(=O)n(Cc3cc4c(cc3Cl)OCO4)c(=O)n12	.	.	.	.	6.9%[21 µM]	.
CC(=O)c1cccc(CN2CCC(C(=O)Nc3ccc(-c4cccc(C)c4)cc3)CC2)c1	8.9%	6.51µM*	-1.5%	10.3µM*	.	10.4%
Cc1nn(-c2ccccc2)c(Cl)c1C(=O)N1CCN(c2ncnc3c2cnn3-c2ccccc2)CC1	3.2%	4.11µM*	-2.2%	3.26µM*	7.1%	8.9%
Cc1ccc(C(=O)Nc2nc(=O)n(C(=O)c3ccccc3Cl)s2)cc1	?	-29.4%	2.4%	-4.8%	3.6%	17.8µM*
C[C@H]1CN([C@@H](C)CO)C(=O)c2cc(Br)cnc2O[C@H]1CN(C)Cc1ccc(Oc2ccccc2)cc1	8.5%	16.4µM*	.	18.4µM*	.	.
O=C(CNC(=O)c1ccc(-c2ccccc2)cc1)OC(C(=O)Nc1cc(C(F)(F)F)ccc1Cl)c1ccccc1 (stereo not given)	.	.	.	.	1.0%	.
C[N+]1(CC(=O)c2c3ccccc3cc3ccccc23)CCOCC1	.	10µM*	.	15.8µM*	.	.
Cc1ccc(S(=O)(=O)N2CCOCC2)cc1C(=O)Nc1nc(-c2ccccn2)cs1	16.8µM*	4.11µM*	-4.7%	5.17µM*	1.9%	?
CC1(C(=O)NS(=O)(=O)C2CC2)CCN(C(=O)c2ccccc2OC(F)(F)F)C1 (stereo not given)	-12.0%	0.1%	.	-3.5%	.	.
Cc1ccc(CNC(=O)CCS(=O)(=O)c2ccc(Br)s2)cc1	-25.3%	-11.2%	-7.7%	-18.7%	4.9%	-4.1%
c1ccc2oc(C3=NNC(=NC4CC4)SC3)cc2c1	?	?	-2.8%	?	9.6%	-17.4%
CCc1noc(C)c1C(=O)Oc1ccc(N(C)S(=O)(=O)c2ccc(C)cc2)cc1	5.2%	2.59µM*	-28.5%	18.4µM*	-0.5%	8.3%
Cc1nc(NS(=O)(=O)c2ccc(N)cc2)nc(C)c1Br	.	-24.7%	-6.8%	-1.4%	.	1.5%
Cc1ccc(S(=O)(=O)N2CCN(c3nc(C)nc4sc(C)c(C)c34)CC2)cc1	.	.	-1.5%	.	0.0%	.
CC1CCC(C(=O)NC(C(=O)N2CCc3ccccc3C2)C(C)C)CC1 (stereo not given)	-6.8%	?	-0.1%	16.4µM*	0.0%	4.5%
COc1ccc(NC(=O)CCc2nnc3n(Cc4ccccc4Cl)c(=O)c4ccccc4n23)cc1	.	3.26µM*	-0.8%	3.26µM*	-1.0%	-1.5%
COc1cc(CNC23CC4CC(CC(C4)C2)C3)ccc1OCc1ccccc1	5.6%	20.6µM*	-8.4%	29.1µM*	2.7%	21.1%

From PubChem
